Experimental data taken from PubChem BioAssay (Tox21).
Records with an inconclusive call do not appear. Active and inactive are the calls of the source. Unless noted, calls follow the shape of the dose curve; as a rule, active = well fitted curve in the direction sought with a large enough effect in the repeat runs; inconclusive = weak or mixed curves; inactive = no such curve, though single readings can be large; an effect the other way counts as inactive or inconclusive.

Legend:
[1] = qHTS assay to identify small molecule antagonists of the estrogen related receptor (ERR) signaling pathway from Tox21 library - cell viability counter screen (AID 1224834); also: nearly all actives have a fitted effect of over 30% in size; also: potency is read from the fitted curve at half-maximal effect
Outline: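 Multiplexed viability counter screen in ERR cells: 17.5 h compound exposure at 37 C, CellTiter-Fluor added, 30 min at 37 C/5% CO2, fluorescence read.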

[2] = qHTS assay to identify small molecule agonists of the constitutive androstane receptor (CAR) signaling pathway - cell viability counter screen (AID 1224836); also: nearly all actives have a fitted effect of over 45% in size; also: potency is read from the fitted curve at half-maximal effect
Outline: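 Double-stable HepG2 hepatoma cells (hCAR plus CYP2B6-2.2kb) are treated for 23 h at 37 C with test compounds in 15-point concentration series. PK11195 at 0.75 uM final is co-added. Cell viability is quantified by CellTiter-Fluor.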

[3] = qHTS assay to identify small molecule antagonists of the constitutive androstane receptor (CAR) signaling pathway - cell viability counter screen (AID 1224837); also: nearly all actives have a fitted effect of over 45% in size; also: potency is read from the fitted curve at half-maximal effect
Outline: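 Read-out: CellTiter-Fluor fluorescence after 23 hr at 37 C/5% CO2. Cells: HepG2 double-stable for hCAR and CYP2B6-2.2kb. Compounds tested at 15 concentrations in the presence of CITCO, final concentration 50 nM.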

[4] = target: Nuclear receptor subfamily 1 group I member 3 (Homo sapiens) (UniProt Q14994); assay: qHTS assay to identify small molecule antagonists of the constitutive androstane receptor (CAR) signaling pathway (AID 1224838);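 also: HepG2 cells stably expressing hCAR with CYP2B6 luciferase reporter stimulated by CITCO; nearly all actives have a fitted effect of over 40% in size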
Sequence of Nuclear receptor subfamily 1 group I member 3 (Homo sapiens) (Q14994 whole entry, looked up): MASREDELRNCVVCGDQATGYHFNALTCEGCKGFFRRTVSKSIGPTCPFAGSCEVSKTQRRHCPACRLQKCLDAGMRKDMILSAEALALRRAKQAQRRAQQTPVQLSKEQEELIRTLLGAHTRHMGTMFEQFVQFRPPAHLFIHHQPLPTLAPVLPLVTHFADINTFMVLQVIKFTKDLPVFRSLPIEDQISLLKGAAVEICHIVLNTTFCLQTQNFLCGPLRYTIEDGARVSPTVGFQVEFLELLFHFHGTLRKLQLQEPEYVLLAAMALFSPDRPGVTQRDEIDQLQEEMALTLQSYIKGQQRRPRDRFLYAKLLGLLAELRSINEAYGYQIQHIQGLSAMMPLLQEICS
Outline: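 Read-out: ONE-Glo luciferase luminescence after 30 min at room temperature. HepG2-CYP2B6-hCAR double-stable cells, compounds in 15-point titration plus 50 nM CITCO final, 24 h at 37 C/5% CO2.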

[5] = qHTS assay to identify small molecule antagonists of the estrogen related receptor signaling pathway with the pleiotropic PPARgamma coactivator (PGC) from Tox21 10K library - cell viability counter screen (AID 1224840; active = well fitted cell-killing curve with a large enough effect in the repeat runs, not every such curve was filed as active; also: nearly all actives have a fitted effect of over 40% in size; also: potency is read from the fitted curve at half-maximal effect)
Outline: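 Fluorescence read-out of CellTiter-Fluor viability reagent, added after cells had been exposed to compound in DMSO for 17.5 h at 37 C; 30 min development at 37 C/5% CO2. Cells: PGC/ERR line, 2,000/well.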

[6] = qHTS assay to identify small molecule agonists of the estrogen related receptor signaling pathway with the pleiotropic PPARgamma coactivator (PGC) from Tox21 10K library (AID 1224842); also: nearly all actives have a fitted effect of over 15% in size
Outline: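 PGC/ERR reporter cell line, 2,000 cells per well, incubated 6 h at 37 C before 23 nL compound in DMSO was added. After 18 h at 37 C, One-Glo luminescence read following 30 min at room temperature.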

[7] = target: Thyrotropin receptor (Homo sapiens) (UniProt P16473); assay: qHTS assay to identify small molecule agonists of the thyroid stimulating hormone receptor (TSHR) signaling pathway (AID 1224843; calls by dose curve; also: nearly all actives have a fitted effect of over 45% in size)
Sequence of Thyrotropin receptor (Homo sapiens) (P16473 whole entry, looked up): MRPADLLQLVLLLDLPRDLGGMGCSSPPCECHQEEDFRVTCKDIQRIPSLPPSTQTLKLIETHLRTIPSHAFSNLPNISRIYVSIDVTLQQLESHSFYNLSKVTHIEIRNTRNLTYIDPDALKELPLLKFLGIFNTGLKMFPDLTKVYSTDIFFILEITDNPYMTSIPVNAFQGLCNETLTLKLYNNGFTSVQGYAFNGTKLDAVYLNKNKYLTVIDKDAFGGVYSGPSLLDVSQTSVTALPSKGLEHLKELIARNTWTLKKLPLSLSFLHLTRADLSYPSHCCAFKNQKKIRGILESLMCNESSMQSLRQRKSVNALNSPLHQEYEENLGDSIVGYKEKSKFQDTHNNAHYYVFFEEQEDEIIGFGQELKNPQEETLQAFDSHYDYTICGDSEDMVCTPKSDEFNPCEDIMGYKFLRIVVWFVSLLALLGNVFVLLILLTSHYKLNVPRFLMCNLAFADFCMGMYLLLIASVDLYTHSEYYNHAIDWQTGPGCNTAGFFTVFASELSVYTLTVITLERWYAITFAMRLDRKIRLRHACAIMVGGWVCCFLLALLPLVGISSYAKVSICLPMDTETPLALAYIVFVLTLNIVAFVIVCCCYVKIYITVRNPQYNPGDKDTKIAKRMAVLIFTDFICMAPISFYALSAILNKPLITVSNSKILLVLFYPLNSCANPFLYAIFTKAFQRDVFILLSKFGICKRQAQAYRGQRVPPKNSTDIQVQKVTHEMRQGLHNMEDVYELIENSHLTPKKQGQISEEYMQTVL
Outline: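 Agonist-mode screen: TSHR HEK293 cells received test chemicals for half an hour at room temperature, then HTRF cAMP detection reagents for one hour prior to fluorescence measurement. Each chemical ran as a 15-concentration series, triplicated.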

[8] = qHTS assay to identify small molecule agonists of the hypoxia (HIF-1) signaling pathway (AID 1224846; active = well fitted activation curve with a large enough effect in the signal ratio in the repeat runs, not every such curve was filed as active; the % refers to the signal ratio)
Outline: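 Beta-lactamase FRET read-out (CCF4-AM substrate) from ME-180 cells carrying an HRE-driven bla reporter, after 17 hrs compound exposure at 37C/5% CO2. Cells were seeded at 2,000 per well in 0.5% dialyzed FBS medium and preincubated 5 hrs.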

[9] = qHTS assay to identify small molecule agonists of the estrogen related receptor (ERR) signaling pathway from Tox21 library (AID 1224849; calls by dose curve; also: nearly all actives have a fitted effect of over 15% in size); conditions: ERR reporter cell line, ONE-Glo luciferase, 18 h
Outline: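 Luminescence readout (ONE-Glo, 30 min RT) after 18 h compound exposure at 37 C of NTP-supplied ERR reporter cells; cells were plated 6 h before compound addition by pin tool.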

[10] = qHTS RealTime-Glo MT Cell Viability Assay in HepG2 cells - 24 hour (AID 1224867); also: nearly all actives have a fitted effect of over 50% in size
Outline: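 qHTS, HepG2, 600 cells/well, RealTime-Glo (NanoLuc + prosubstrate) added with cells; 5 h preincubation; DMSO compound addition; 37 C; luminescence at 0/8/16/24/32/40 h.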

[11] = qHTS RealTime-Glo MT Cell Viability Assay in HEK293 cells - 32 hour (AID 1224868); also: nearly all actives have a fitted effect of over 50% in size; also: potency is read from the fitted curve at half-maximal effect
Outline: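 Assay medium contained NanoLuc luciferase plus cell-permeant prosubstrate, added with HEK293 cells at 600 cells/well. After 5 h at 37 C/5% CO2 compounds were added; plates stayed at 37 C for 40 h with serial luminescence reads.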

[12] = A CellTox Green Cytotoxicity Assay to monitor cytotoxicity in HEK293 cells - 0 hour (AID 1224869); also: nearly all actives have a fitted effect of over 50% in size
Outline: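 Read-out: fluorescence of a cell-impermeant cyanine dye staining DNA of dead cells, proportional to cytotoxicity. HEK293, 600 cells/well with reagent, compound (23 nL DMSO) added after 5 h; reads at 0, 8, 16, 24, 32, 40 h.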

[13] = qHTS RealTime-Glo MT Cell Viability Assay in HepG2 cells - 40 hour (AID 1224870); also: nearly all actives have a fitted effect of over 50% in size
Outline: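 HepG2 cells (600/well) mixed with RealTime-Glo MT reagent, settled 5 h at 37 C/5% CO2 before compound addition. Nonlytic NanoLuc luminescence from viable-cell prosubstrate reduction read repeatedly during 40 h treatment at 37 C.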

[14] = qHTS assay to identify small molecule agonists of H2AX (AID 1224845; active = well fitted activation curve with a large enough effect in the signal ratio in the repeat runs, not every such curve was filed as active; the % refers to the signal ratio)
Outline: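 Wild-type CHO-K1 cells, plated overnight, exposed 3hr at 37C to 15 concentrations (0.76% DMSO final). Lysed, then HTRF anti-pH2AX (S139) cryptate and anti-H2AX-d2 antibodies, 24 hr room temperature; 665/620 nm emission read.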

[15] = qHTS assay to identify small molecule agonists of H2AX - cell viability counter screen (AID 1224847; calls by dose curve; also: nearly all actives have a fitted effect of over 30% in size; also: potency is read from the fitted curve at half-maximal effect)
Outline: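 For this counter screen, overnight-attached CHO-K1 cells received test compounds (15 concentrations, 0.76% DMSO final); 3 hr later at 37C, CellTiter-Glo reagent was added and luminescence recorded after 30 min at room temperature.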

[16] = target: Nuclear receptor subfamily 1 group I member 3 (Homo sapiens) (UniProt Q14994); assay: qHTS assay to identify small molecule agonists of the constitutive androstane receptor (CAR) signaling pathway (AID 1224839); also: nearly all actives have a fitted effect of over 15% in size; also: potency is read from the fitted curve at half-maximal effect;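 as to activation: HepG2 cells stably carrying human CAR and a CYP2B6 luciferase reporter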
Outline: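 Readout: firefly luciferase luminescence via ONE-Glo. System: HepG2 double-stable for hCAR and CYP2B6-2.2kb. Conditions: 15-point compound titration, PK11195 at 0.75 uM final, 24 h incubation.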

[17] = qHTS assay to identify small molecule antagonists of the estrogen related receptor signaling pathway with the pleiotropic PPARgamma coactivator (PGC) from Tox21 10K library (AID 1224841; call rule not given here; also: potency is read from the fitted curve at half-maximal effect)
Outline: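 Luminescence read-out (One-Glo luciferase reagent, 30 min at room temperature) from PGC/ERR cells exposed to DMSO-dissolved test compounds for 18 h at 37 C; cells, 2,000 per well, had been preincubated 6 h before compound transfer.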

[18] = qHTS assay to identify small molecule antagonists of the estrogen related receptor (ERR) signaling pathway from Tox21 library (AID 1224848); also: nearly all actives have a fitted effect of over 50% in size; also: potency is read from the fitted curve at half-maximal effect
Outline: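 Quantitative high-throughput format: ERR reporter cells (2,000/well) pre-incubated 6 h, treated 18 h at 37 C with compounds in DMSO alongside positive and negative controls, then read by ONE-Glo luminescence.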

[19] = target: Luciferin 4-monooxygenase (Photinus pyralis) (UniProt P08659); assay: qHTS assay to identify small molecule inhibitors of firefly luciferase (AID 1224835); also: nearly all actives have a fitted effect of over 25% in size; also: potency is read from the fitted curve at half-maximal effect
Sequence of Luciferin 4-monooxygenase (Photinus pyralis) (P08659 whole entry, looked up): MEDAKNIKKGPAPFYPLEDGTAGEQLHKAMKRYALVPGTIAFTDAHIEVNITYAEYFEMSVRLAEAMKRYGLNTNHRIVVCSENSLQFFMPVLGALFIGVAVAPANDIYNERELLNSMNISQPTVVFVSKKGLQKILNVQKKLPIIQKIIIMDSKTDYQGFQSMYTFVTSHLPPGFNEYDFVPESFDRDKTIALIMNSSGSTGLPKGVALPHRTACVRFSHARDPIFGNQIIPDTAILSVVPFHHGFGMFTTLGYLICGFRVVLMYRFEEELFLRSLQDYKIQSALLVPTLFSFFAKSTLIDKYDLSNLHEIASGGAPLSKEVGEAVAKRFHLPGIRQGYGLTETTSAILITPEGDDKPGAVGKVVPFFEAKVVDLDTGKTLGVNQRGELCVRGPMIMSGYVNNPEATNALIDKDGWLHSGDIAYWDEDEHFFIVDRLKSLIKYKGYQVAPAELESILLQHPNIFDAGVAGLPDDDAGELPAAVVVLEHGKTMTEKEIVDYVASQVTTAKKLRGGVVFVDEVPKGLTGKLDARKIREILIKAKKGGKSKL
Outline: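 Biochemical qHTS: compounds run as interplate titrations against purified firefly enzyme, with D-luciferin and ATP each at its KM concentration. Light output recorded by CCD imaging.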

[20] = qHTS assay to identify small molecule agonists of the hypoxia (HIF-1) signaling pathway - cell viability counter screen (AID 1224844; calls by dose curve; also: nearly all actives have a fitted effect of over 50% in size)
Outline: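 CellTiter-Glo luminescence read-out, 30 min RT, taken in the same wells as the beta-lactamase HRE reporter assay; HRE-bla ME-180 cells, 0.5% dialyzed FBS, 17 hr compound treatment at 37C, 5% CO2.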
% is scaled to controls: 0 for no effect and ±100 for the full control effect.

Nc1ccc(Oc2ccc(Cl)cc2)cc1
active: Potency [11] 21.4 µM
inactive: Potency [1] | Potency [2] | Potency [3] | Potency [4] | Potency [5] | Potency [6] | Potency [7] | Potency [8] | activity change, positive = activation ([9]; at 92.4 µM (top of the series)) -19.3% | Potency [10] | Potency [12] | Potency [13]

CCC(C)[O-].CCC(C)[O-].CCOC(=O)/C=C(/C)[O-].[Al+3]
inactive: Potency [1] | Potency [2] | Potency [5] | Potency [7] | Potency [14] | Potency [8] | Potency [15] | Potency [10] | Potency [11] | Potency [12] | Potency [13]

CNc1ccc([N+](=O)[O-])cc1
inactive: Potency [4] | Potency [16] | Potency [17] | Potency [6] | Potency [7] | Potency [14] | Potency [8] | Potency [15] | Potency [18] | activity change, positive = activation ([9]; at 92.4 µM (top of the series)) 0.163% | Potency [10] | Potency [11] | Potency [12] | Potency [13]
active: Potency [1] 43.4 µM | Potency [3] 48.7 µM | Potency [5] 48.7 µM

O=C(Nc1ccc2c(O)c(N=Nc3ccc(N=Nc4ccc(S(=O)(=O)O)cc4)cc3)c(S(=O)(=O)O)cc2c1)c1ccccc1
active: Potency [19] 35.6 µM | Potency [2] 24.3 µM | Potency [3] 27.3 µM | Potency [5] 24.3 µM | Potency [17] 27.3 µM | Potency [15] 50.5 µM
inactive: Potency [16] | Potency [7] | Potency [20] | activity change, positive = activation ([9]; at 92.4 µM (top of the series)) -30% | Potency [11] | Potency [12]

CCCCCC(C)OC(=O)COc1ccc(Cl)c2cccnc12 (stereo not drawn)
inactive: Potency [19] | Potency [2] | Potency [3] | Potency [4] | Potency [16] | Potency [5] | Potency [20] | Potency [14] | Potency [8] | Potency [10] | Potency [11] | Potency [12] | Potency [13]

CCO[C@@H]1O[C@H](C(COCc2ccccc2)OCc2ccccc2)[C@H](OCc2ccccc2)[C@H]1O (stereo partly drawn)
inactive: Potency [19] | Potency [2] | Potency [3] | Potency [16] | Potency [7] | Potency [14] | activity change, positive = activation ([9]; at 42.5 µM (top of the series)) -48% | Potency [10] | Potency [12]
active: Potency [18] 29.8 µM

CCC(CC)(CC(=O)Nc1cccc(/C=C/c2nc(C3CCC3)cs2)c1)C(=O)O
active: Potency [19] 2.75 µM | Potency [16] 23.7 µM
inactive: Potency [2] | Potency [3] | Potency [4] | Potency [5] | Potency [20] | Potency [8] | Potency [15] | Potency [10] | Potency [11] | Potency [12] | Potency [13]

O=C1C(c2[nH]c3ccc(S(=O)(=O)O)cc3c2O)=Nc2ccc(S(=O)(=O)O)cc21
inactive: Potency [2] | Potency [3] | Potency [5] | Potency [6] | Potency [20] | Potency [8] | Potency [15] | Potency [18] | activity change, positive = activation ([9]; at 92.4 µM (top of the series)) -7.96% | Potency [10] | Potency [11] | Potency [12] | Potency [13]
active: Potency [19] 31.7 µM
